High-throughput results from PubChem.
In the library only some 3.3% were active in any assay of this set; here they are far more common.
ROMK mod: modulates human ROMK potassium channel activity | AID 1918 | Tet-inducible ROMK, thallium flux fluorescence; actives lie on both sides | P48048 | 130,000 tested, 2% active | B-score at 10 µM;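 active means signal ratio slope over the read window, or its plate-corrected B-score, at least 3 SD from the plate mean, either direction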;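 further: B-score of the F/F0 ratio slope over 7 to 12 s after thallium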
WT yeast gro inh: growth inhibition of WT yeast, mitochondrial fusion screen; AID 1362; 190,000 tested, 2.1% active; mitochondrial fusion phenotypic screen, WT strain; inhibition, % at 10 µM; in the data active means inhibition above about 58%; tested in S. cerevisiae
PERK inh: inhibitors of human PERK kinase | Q9NZJ5 | CHO PERK-DD fusion, SEAP luminescence translation reporter | inhibition, % at 5.6 µM | 220,000 tested, 0.17% active;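 active means inhibition above the mean inhibition of all tested compounds plus 3 SD, set separately per screening campaign, cut at about 2.9% in these data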;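 further: PERK kinase domain activated by AP20187 dimerizer at 100 nM; 0% = DMSO with dimerizer and 100% = rapamycin at 8.4 µM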
Target sequence (Q9NZJ5 whole entry, looked up, the tested form may be a part): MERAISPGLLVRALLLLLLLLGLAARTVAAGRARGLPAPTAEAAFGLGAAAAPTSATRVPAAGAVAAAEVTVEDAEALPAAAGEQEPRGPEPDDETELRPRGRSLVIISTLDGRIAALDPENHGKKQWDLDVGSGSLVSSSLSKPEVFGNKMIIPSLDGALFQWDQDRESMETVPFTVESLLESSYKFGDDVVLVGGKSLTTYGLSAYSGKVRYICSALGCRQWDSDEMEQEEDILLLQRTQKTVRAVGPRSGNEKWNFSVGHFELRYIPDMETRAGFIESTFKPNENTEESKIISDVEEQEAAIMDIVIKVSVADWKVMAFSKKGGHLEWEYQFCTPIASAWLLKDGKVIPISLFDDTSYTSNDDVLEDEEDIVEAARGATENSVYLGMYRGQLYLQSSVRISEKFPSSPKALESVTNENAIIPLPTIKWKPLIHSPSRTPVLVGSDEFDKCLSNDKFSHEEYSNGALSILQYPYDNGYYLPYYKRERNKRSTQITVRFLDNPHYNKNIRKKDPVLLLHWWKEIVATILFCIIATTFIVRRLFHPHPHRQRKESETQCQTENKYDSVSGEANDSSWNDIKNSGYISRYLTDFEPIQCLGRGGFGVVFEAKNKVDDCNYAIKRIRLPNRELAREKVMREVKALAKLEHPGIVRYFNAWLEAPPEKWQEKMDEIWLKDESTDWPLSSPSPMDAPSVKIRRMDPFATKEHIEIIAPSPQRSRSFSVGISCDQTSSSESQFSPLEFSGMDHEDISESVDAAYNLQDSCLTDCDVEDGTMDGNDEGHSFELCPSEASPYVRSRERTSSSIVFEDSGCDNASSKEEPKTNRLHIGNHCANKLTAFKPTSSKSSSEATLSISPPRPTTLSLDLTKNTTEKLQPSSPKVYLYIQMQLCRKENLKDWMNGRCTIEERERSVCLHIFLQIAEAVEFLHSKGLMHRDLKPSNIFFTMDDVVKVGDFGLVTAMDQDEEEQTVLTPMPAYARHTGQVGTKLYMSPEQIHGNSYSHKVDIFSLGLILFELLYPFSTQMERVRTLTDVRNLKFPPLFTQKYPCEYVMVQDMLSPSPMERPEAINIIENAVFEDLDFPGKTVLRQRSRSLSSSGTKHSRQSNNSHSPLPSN
Arbovirus anti: arbovirus infection inhibition. arbovirus infection cell-based antiviral screen. inhibition, % at 10 µM. 200,000 tested, 0.37% active. AID 1251; in the data active means inhibition above about 30%
* hit, by the source's call; . = no result given.

SMILES | ROMK mod | WT yeast gro inh | PERK inh | Arbovirus anti
Cc1cc(NC(=O)CSc2nnc(-c3ccncc3)n2C)n(-c2ccccc2)n1 | -0.17 | . | 2 | .
CCOc1cc(C(=O)N(C)Cc2cc3ccccc3[nH]c2=O)cc(OCC)c1OCC | 0.39 | 78* | -1 | 16
COCCN=c1scc(-c2ccccc2)n1/N=C/c1c[nH]c2ccccc12 | . | 79* | 0 | -30
Cc1c(Cl)cccc1Nc1nc(N)nc(CSc2nc3ccccc3s2)n1 | . | 72* | 0 | 17
C=C(C)C1CC=C(C)/C(=N\NC(=S)Nc2ccc(C)cc2)C1 (centres undefined) | 0.67 | 61* | 0 | -9
COc1ccc(-n2c(SCC(=O)N/N=C/c3ccccc3OCC(=O)O)nc3ccccc3c2=O)cc1 | -1 | . | 1 | .
COc1ccc(C2CC(c3c(-c4ccccc4)c4cc(Cl)ccc4[nH]c3=O)=NN2S(C)(=O)=O)cc1 (centres undefined) | -0.37 | 6 | -1 | 2
COc1ccc(CCNC(=O)c2ccc(-c3ccc([N+](=O)[O-])cc3Cl)o2)cc1OC | . | 34 | -1 | 19
Fc1ccc2nc(Nc3nc4c(F)cccc4s3)sc2c1 | . | 7 | 0 | 34*
O=C(Nc1ccccc1F)Nc1ccccc1OC(F)F | -0.36 | 5 | 2 | 14
Cc1nn(-c2ccccc2)c(Cl)c1/C=C1/C(=N)N2N=C(C(C)C)SC2=NC1=O | . | -4 | 1 | 3
Cc1ccnc(NC2OC(=O)c3ccccc32)c1 (centres undefined) | 0.45 | 11 | 0 | 8
CCc1cccc(CC)c1NC(=S)NCc1nc2ccccc2[nH]1 | -0.41 | 9 | 1 | -2
CCN(CC)c1ccc(/C=N/Nc2nc3ccccc3[nH]2)cc1 | 0.31 | 79* | -2 | -12
NNC(=O)c1cccc(COc2ccc3c(c2)CCC3)c1 | 0.5 | 81* | 0 | -6
O=C(Nc1ccccc1)Nc1ccc(C(=O)N2CCCC2)cc1 | 0.14 | 62* | 1 | -12
CCn1ccc(C(=O)Nc2ccccc2SC)n1 | -0.8 | 3 | 1 | -5
Cc1ccc(C(=O)Nc2c(-c3cccs3)c(=O)c3ccccc3n2C)cc1 | 1 | -1 | 0 | -15
Cc1ccc(-c2cc(-c3ccccc3)c(C#N)c(N)n2)o1 | . | 65* | -1 | -6
O=C(CSc1nc2ccccc2o1)Nc1nc(-c2ccccc2)cs1 | . | 63* | 1 | -4
Cc1ccn2c(Nc3ccccc3)c(-c3ccccn3)nc2c1 | -0.26 | 73* | 0 | -19
COc1ccc(NC(=S)N2CCN(C(c3ccccc3)c3ccccc3)CC2)c(OC)c1 | 0.19 | 69* | -1 | 18
OC1CCCN(c2c3c(nc4cc(-c5cccc(F)c5)nn24)CCCC3)C1 (centres undefined) | -0.36 | 69* | 0 | -8
COc1ccc(/C=N/NC(N)=S)cc1OC(=O)c1cccc2ccccc12 | . | 61* | -1 | -25
Cc1nn(-c2ccc(Cl)cc2)c(N)c1C(O)(CSc1nccn1C)C(F)(F)F (centres undefined) | 1.1 | 9 | 0 | 0
SMILES | ROMK mod | WT yeast gro inh | PERK inh | Arbovirus anti
Cc1cc(C)cc(NC(=S)NC2CC3CCC(C2)N3Cc2ccco2)c1 (centres undefined) | . | 79* | 0 | 1
CC(OC(=O)CC(NC(=O)c1ccccc1Cl)c1ccccc1)C(=O)Nc1cccc(Cl)c1Cl (centres undefined) | -2 | 32 | -2 | 0
CCOc1cc(C(N)=O)cc(Br)c1OC | -0.17 | 10 | 4.9* | 4
COc1ccc(-c2cc(=O)c3cc(OC)ccc3o2)cc1 | -0.023 | 14 | 1 | -13
CCc1nn2c(N)c(/C=C3\C=Nc4ccccc43)c(=O)nc2s1 | . | -1 | 1 | 31*
Cc1ccc(NC(=O)COC(=O)CCc2c[nH]c(=O)[nH]2)cc1 | . | 0 | 4.0* | 1
Cc1ccc(S(=O)(=O)Cn2cnnn2)cc1 | . | -12 | 1 | 3
CCC(CC)NC(=O)c1oc2ccccc2c1COc1ccccc1 | . | 38 | 0 | -1
Cc1csc(NC(=O)c2ccc(C)c(S(=O)(=O)N3CCCCC3)c2)n1 | . | 22 | 0 | 31*
FC(F)(F)c1cccc(NC(=S)NCc2ccc(Cl)cc2)c1 | 0.11 | 75* | 0 | -14
C/C(N)=C(/C#N)C(=O)CSc1nnnn1-c1ccccc1 | . | 94* | 0 | -3
CSc1nc(C)c(CCO)c(=O)[nH]1 | 0.4 | 11 | 0 | 31*
CCN1CCc2nc(NC(=O)c3ccccc3)sc2C1 | -0.075 | 81* | 0 | -5
O=[N+]([O-])c1ccc(N/N=C/c2sc(N3CCOCC3)nc2-c2ccccc2)c(S(=O)(=O)Nc2ccccc2Cl)c1 | -5* | 24 | 1 | -18
Cc1nn(C)cc1S(=O)(=O)N1CCCC(C(=O)O)C1 (centres undefined) | . | -9 | 2 | 0
COc1ccc(S(=O)(=O)N2CCCCCC2)cc1C(=O)OCc1c(C)noc1C | -6.7* | 97* | -2 | -5
CN(C(=O)c1coc(=O)c2ccccc12)c1ccc(F)cc1 | 0.88 | 31 | 1 | 6
N#Cc1c(-c2ccco2)nc(SCC(=O)Nc2ccc(S(N)(=O)=O)cc2)[nH]c1=O | 0.48 | 13 | 2 | 32*
CCCC1=C(C(=O)OCC)C(c2ccc(NC(C)=O)cc2)NC(=O)N1 (centres undefined) | -0.00071 | 61* | 2 | 5
CCn1c(SCc2cc(=O)[nH]c3ccccc23)nc2c1c(=O)n(C)c(=O)n2C | 0.84 | . | 0 | .
CCN1CC=C2C(C#N)=C(N)C(C#N)(C#N)[C@H](c3cccc(OC)c3OC)[C@H]2C1 | . | 1 | -1 | -7
c1ccc(CSc2ncnc3c2cnn3Cc2ccccc2)cc1 | 1.1 | 67* | 1 | -12
CCCN(CCC)C(=O)CC(c1ccc(F)cc1)c1ccco1 (centres undefined) | -1.3 | 13 | -1 | 2
Cc1nn2c(N3CCN(c4ccccn4)CC3)cc(C(C)C)nc2c1-c1ccccc1 | . | 97* | -1 | -1
Cn1c(Oc2ccc3c(c2)OCO3)nc2c1c(=O)n(Cc1ccccc1)c(=O)n2C | . | 98* | 1 | 4
SMILES | ROMK mod | WT yeast gro inh | PERK inh | Arbovirus anti
CN(CCC#N)S(=O)(=O)c1ccc2[nH]cc(C(=O)NCCc3ccccc3)c(=O)c2c1 | -0.0023 | -2 | 0 | 4
CCN(CC)S(=O)(=O)c1ccc(NC(=O)Cn2cnc3ccccc3c2=O)cc1 | 0.82 | -3 | 2 | 6
CCOc1ccc(NC(=S)Nc2ccc(OC)cc2)cc1 | 0.4 | -2 | 1 | 5
Cc1ccc(NC(=O)CCN2CCN(C/C=C/c3ccccc3)CC2)cc1 | . | 14 | -1 | -8
COc1ccc(Cl)cc1NC(=O)CSc1nnc(Cn2c(=O)sc3ccccc32)n1C | . | -3 | 1 | 3
CCN1CCN(CCNC(=O)c2ccc(/C=C3/Sc4ccccc4N(Cc4cccc(Cl)c4)C3=O)cc2)CC1 | -1.3 | 98* | 1 | -30
Cc1c(CN(C)C)c2c(n1C)C(=O)c1ccc(Br)cc1-2 | -1.5 | -3 | -2 | -8
C/C(N=Nc1nc2ccccc2s1)=N\Nc1ccccc1O | 0.12 | . | -1 | .
Cc1c(Cl)cccc1NC(=O)c1nc(C)n(-c2cc(OC(C)C)c(Cl)cc2Cl)n1 | . | 75* | -1 | -16
Cc1cc(NC(=O)CSc2ccc3nnc(-c4cccs4)n3n2)no1 | . | -1 | 2 | 9
N#Cc1nc(-c2ccc(Cl)cc2)oc1NCC1CCCO1 (centres undefined) | -0.5 | 9 | 0 | -7
Cc1cccn2c(=O)c(/C=C(\C#N)S(=O)(=O)c3ccccc3)c(Oc3ccc(Cl)cc3)nc12 | . | 60* | 0 | -28
